Assay results as given in PubChem BioAssay (EPA / NIEHS).
Where “and” joins values, the source holds several entries; their conditions need not be identical. Identical values can stand only once. Results filed as inconclusive are left out. Calls of active or inactive are those of the source. The calls were made as follows: active = hit-call score of the fitted dose curve at least 0.9, where 1 is the maximum; inconclusive = response in the unintended direction; inactive = score below 0.9.

Target: human Adrenergic, Alpha 2A Receptor (Adra2A), ADRA2A (gene 150) (UniProt P08913)
Sequence (P08913 whole entry, looked up): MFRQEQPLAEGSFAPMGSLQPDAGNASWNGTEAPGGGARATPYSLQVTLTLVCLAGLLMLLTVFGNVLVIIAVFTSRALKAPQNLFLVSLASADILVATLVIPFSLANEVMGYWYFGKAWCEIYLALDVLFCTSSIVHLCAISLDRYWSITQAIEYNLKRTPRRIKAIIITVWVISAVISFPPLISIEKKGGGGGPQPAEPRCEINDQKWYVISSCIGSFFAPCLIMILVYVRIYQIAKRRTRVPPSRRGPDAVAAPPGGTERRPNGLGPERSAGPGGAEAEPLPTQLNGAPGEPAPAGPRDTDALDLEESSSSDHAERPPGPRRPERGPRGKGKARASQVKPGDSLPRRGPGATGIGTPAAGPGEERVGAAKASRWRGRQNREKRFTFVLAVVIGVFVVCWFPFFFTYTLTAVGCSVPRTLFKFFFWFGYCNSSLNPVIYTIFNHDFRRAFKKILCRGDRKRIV
Assay: NVS_GPCR_hAdra2A: NovaScreen (NVS) G Protein-Coupled Receptor Assay for human Adrenergic, Alpha 2A Receptor (Adra2A) (AID 2283257)
Method in brief: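 Displacement of a specific radioligand from HT29 membrane protein was counted by filter scintillation after 1 h. Compounds were screened in duplicate at 25 uM, and actives were retested in concentration series. Fitting was positive-direction against DMSO.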

Compound	outcome	AC50
COC(=O)CSc1cc(N=c2sc(=O)n3n2CCCC3)c(F)cc1Cl	inactive	
N#CSCSc1nc2ccccc2s1		4.68 µM (active)
C=CCOC(Cn1ccnc1)c1ccc(Cl)cc1Cl (stereo not drawn)		16.4 µM (active)

Target: human Adrenergic, Beta 1 Receptor (Adrb1), ADRB1 (gene 153) (UniProt P08588)
Sequence (P08588 whole entry, looked up): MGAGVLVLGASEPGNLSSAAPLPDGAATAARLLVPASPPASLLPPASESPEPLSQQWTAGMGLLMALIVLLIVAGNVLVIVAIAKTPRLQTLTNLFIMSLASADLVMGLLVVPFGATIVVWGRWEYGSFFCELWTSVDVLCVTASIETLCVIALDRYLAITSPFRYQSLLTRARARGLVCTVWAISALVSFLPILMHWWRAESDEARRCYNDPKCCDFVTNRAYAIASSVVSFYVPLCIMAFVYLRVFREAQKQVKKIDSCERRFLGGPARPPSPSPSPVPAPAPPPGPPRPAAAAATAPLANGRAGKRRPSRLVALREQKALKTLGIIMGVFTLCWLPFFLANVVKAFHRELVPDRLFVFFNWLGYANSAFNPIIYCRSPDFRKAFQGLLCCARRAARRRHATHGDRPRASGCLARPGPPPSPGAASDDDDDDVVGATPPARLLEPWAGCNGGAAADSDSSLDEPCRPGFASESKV
Assay: NVS_GPCR_hAdrb1: NovaScreen (NVS) G Protein-Coupled Receptor Assay for human Adrenergic, Beta 1 Receptor (Adrb1) (AID 2283258)
Method in brief: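 Membranes/protein extracted from human neuroepithelioma cells, radioligand competition binding read by filtration and scintillation 2 h post-dose. Single 25 uM duplicate screen, then concentration-response follow-up; DMSO as negative control.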

Compound	outcome	AC50
Oc1ccc(C(c2ccc(O)cc2)C(Cl)(Cl)Cl)cc1	inactive	
CC(C)CCCCCCc1ccc(O)cc1		38 µM (active)
CC(C)(c1ccc(O)cc1)c1ccc(O)cc1	inactive	

Target: human Adrenergic, Alpha 2c Receptor (Adra2C), ADRA2C (gene 152) (UniProt P18825)
Sequence (P18825 whole entry, looked up): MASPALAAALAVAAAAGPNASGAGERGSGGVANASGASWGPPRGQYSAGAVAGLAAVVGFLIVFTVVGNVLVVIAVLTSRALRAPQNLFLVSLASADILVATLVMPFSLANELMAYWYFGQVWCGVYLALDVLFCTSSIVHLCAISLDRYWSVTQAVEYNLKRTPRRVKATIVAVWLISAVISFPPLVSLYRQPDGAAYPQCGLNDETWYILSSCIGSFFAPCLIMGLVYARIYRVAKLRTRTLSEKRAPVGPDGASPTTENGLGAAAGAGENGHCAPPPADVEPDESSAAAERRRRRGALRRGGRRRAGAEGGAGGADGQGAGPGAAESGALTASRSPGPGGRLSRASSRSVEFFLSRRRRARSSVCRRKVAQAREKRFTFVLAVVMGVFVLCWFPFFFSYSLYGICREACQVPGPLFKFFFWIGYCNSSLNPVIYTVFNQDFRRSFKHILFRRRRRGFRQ
Assay: NVS_GPCR_hAdra2C: NovaScreen (NVS) G Protein-Coupled Receptor Assay for human Adrenergic, Alpha 2c Receptor (Adra2C) (AID 2283259)
Method in brief: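 Screened first in duplicate at 25 uM, with actives then run as concentration series. Membranes from Sf9 cells were exposed for 1 h, and displacement of radioligand was counted after filtration, using DMSO as baseline.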

Compound	outcome	AC50
CCOC(=O)C(C)Oc1ccc(Oc2cnc3cc(Cl)ccc3n2)cc1 (stereo not drawn)	inactive	
CCOC(=O)[C@H](C)Oc1ccc(Oc2nc3ccc(Cl)cc3o2)cc1	inactive	
Oc1ccc(C(c2ccc(O)cc2)C(Cl)(Cl)Cl)cc1		6.88 µM (active)
CCOC(=O)C(C)Oc1ccc(Oc2nc3ccc(Cl)cc3o2)cc1 (stereo not drawn)	inactive	
CC(C)(c1ccc(O)cc1)c1ccc(O)cc1	inactive	

Target: Beta-2 adrenergic receptor (Homo sapiens) (UniProt P07550)
Sequence (P07550 whole entry, looked up): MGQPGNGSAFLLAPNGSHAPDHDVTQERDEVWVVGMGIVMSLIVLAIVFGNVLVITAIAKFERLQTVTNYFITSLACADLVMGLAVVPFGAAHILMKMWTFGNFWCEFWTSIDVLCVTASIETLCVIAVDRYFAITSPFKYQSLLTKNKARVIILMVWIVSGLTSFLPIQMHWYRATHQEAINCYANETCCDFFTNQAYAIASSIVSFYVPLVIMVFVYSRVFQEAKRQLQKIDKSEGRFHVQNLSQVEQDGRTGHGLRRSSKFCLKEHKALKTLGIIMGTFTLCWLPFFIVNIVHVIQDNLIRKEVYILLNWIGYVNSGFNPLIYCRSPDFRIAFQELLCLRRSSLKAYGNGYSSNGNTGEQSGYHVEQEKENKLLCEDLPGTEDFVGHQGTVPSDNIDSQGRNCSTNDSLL
Assay: NVS_GPCR_hAdrb2: NovaScreen (NVS) G Protein-Coupled Receptor Assay for human Adrenergic, Beta 2 Receptor (Adrb2) (AID 2283261)
Method in brief: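 Compounds screened in duplicate at 25 uM, then actives in concentration series. Human beta-2 receptor from CHO material, cell-free; radioligand displacement after 1 h measured by filtration and scintillation against DMSO baseline.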

Compound	outcome
COC(=O)c1ccccc1S(=O)(=O)NC(=O)Nc1nc(OC(F)F)cc(OC(F)F)n1	inactive
CCCCC(CC)CN1C(=O)C2C3C=CC(C3)C2C1=O (stereo not drawn)	inactive
Oc1ccc(C(c2ccc(O)cc2)C(Cl)(Cl)Cl)cc1	inactive
CC(C)(c1ccc(O)cc1)c1ccc(O)cc1	inactive
C=CCOC(Cn1ccnc1)c1ccc(Cl)cc1Cl (stereo not drawn)	inactive

Target: Type-1 angiotensin II receptor (Homo sapiens) (UniProt P30556)
Sequence (P30556 whole entry, looked up): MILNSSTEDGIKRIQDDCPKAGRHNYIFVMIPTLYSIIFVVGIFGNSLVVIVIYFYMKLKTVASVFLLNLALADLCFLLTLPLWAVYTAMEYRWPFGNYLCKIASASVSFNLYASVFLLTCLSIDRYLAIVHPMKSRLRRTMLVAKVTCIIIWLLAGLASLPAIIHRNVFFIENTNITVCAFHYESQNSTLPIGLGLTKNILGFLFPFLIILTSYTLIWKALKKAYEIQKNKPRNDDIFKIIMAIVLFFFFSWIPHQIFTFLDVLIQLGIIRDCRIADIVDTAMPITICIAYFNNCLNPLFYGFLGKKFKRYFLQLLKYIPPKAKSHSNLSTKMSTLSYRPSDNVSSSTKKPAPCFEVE
Assay: NVS_GPCR_hAT1: NovaScreen (NVS) G Protein-Coupled Receptor Assay for human Angiotensin II receptor type 1 (AT1) (AID 2283263)
Method in brief: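 Hits from a 25 uM duplicate screen (threshold e.g. 30% inhibition) were run in concentration-response with 50 uM top concentration. Displacement of specific radioligand from KAN-TS membrane preparations measured after 3 h by filter scintillation, DMSO as baseline.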

Compound	outcome	AC50
CCCCCCC(C)OC(=O)COc1nc(F)c(Cl)c(N)c1Cl (stereo not drawn)	inactive	
COCCO	inactive	
S=C(S)NCCNC(=S)S.[Mn+2].[S-]C([S-])=NCCN=C([S-])[S-].[Zn+2]	inactive	
N#CSCSc1nc2ccccc2s1		9.3 µM (active)

Target: human Dopamine Receptor D2 (DRD2), DRD2 (gene 1813) (UniProt P14416)
Sequence (P14416 whole entry, looked up): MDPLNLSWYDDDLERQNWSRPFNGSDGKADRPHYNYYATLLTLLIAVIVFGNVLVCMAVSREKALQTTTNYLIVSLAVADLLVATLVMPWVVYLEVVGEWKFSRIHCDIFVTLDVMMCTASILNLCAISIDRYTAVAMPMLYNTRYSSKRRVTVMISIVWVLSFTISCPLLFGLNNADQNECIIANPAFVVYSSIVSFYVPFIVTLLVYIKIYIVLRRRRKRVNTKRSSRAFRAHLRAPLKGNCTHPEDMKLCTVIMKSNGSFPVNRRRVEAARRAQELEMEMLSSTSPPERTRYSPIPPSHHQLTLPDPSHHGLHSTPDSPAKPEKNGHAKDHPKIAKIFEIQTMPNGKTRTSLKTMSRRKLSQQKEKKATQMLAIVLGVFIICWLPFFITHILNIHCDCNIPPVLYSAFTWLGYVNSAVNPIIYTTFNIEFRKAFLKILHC
Assay: NVS_GPCR_hDRD2s: NovaScreen (NVS) G Protein-Coupled Receptor Assay for human Dopamine Receptor D2 (DRD2) (AID 2283266)
Method in brief: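 Test compound (25 uM, duplicate in the primary screen; concentration series at follow-up) competed with radioligand for human DRD2 in CHO-derived membrane protein. Filter-based scintillation counting was done 1.5 hours after dosing, with loss of signal analysed against DMSO.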

Compound	outcome	AC50
S=C(S)NCCNC(=S)S.[Mn+2].[S-]C([S-])=NCCN=C([S-])[S-].[Zn+2]	inactive	
Oc1ccc(C(c2ccc(O)cc2)C(Cl)(Cl)Cl)cc1		25 µM (active)
S=C([S-])NCCNC(=S)[S-].[Mn+2]	inactive	

Target: human Histamine 1 Receptor (H1), HRH1 (gene 3269) (UniProt P35367)
Sequence (P35367 whole entry, looked up): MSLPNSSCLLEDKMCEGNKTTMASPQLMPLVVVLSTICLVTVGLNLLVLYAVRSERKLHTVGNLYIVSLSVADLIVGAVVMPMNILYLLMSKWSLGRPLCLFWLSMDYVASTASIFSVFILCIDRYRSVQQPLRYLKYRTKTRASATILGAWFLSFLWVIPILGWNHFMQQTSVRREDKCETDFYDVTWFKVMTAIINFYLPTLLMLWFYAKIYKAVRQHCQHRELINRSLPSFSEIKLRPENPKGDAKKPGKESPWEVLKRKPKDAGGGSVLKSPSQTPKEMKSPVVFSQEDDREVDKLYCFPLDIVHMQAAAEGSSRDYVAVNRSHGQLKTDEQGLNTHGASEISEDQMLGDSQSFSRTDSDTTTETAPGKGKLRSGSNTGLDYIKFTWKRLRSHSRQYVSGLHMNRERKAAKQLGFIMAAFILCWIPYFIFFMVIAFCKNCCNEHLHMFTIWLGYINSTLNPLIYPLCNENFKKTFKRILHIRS
Assay: NVS_GPCR_hH1: NovaScreen (NVS) G Protein-Coupled Receptor Assay for human Histamine 1 Receptor (H1) (AID 2283268)
Method in brief: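 Filter-based scintillation detection of radioligand binding to human H1, 1 h incubation; chemicals screened in duplicate at 25 uM, then concentration-response; signal loss relative to DMSO taken as activity.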

Compound	outcome
S=C(S)NCCNC(=S)S.[Mn+2].[S-]C([S-])=NCCN=C([S-])[S-].[Zn+2]	inactive
CCOC(=O)COc1cc(-n2ncc(C(F)(F)F)c(C)c2=O)c(F)cc1Cl	inactive
CCNc1nc(N)nc(Cl)n1	inactive
S=C([S-])NCCNC(=S)[S-].[Mn+2]	inactive

Target: D(1A) dopamine receptor (Homo sapiens) (UniProt P21728)
Sequence (P21728 whole entry, looked up): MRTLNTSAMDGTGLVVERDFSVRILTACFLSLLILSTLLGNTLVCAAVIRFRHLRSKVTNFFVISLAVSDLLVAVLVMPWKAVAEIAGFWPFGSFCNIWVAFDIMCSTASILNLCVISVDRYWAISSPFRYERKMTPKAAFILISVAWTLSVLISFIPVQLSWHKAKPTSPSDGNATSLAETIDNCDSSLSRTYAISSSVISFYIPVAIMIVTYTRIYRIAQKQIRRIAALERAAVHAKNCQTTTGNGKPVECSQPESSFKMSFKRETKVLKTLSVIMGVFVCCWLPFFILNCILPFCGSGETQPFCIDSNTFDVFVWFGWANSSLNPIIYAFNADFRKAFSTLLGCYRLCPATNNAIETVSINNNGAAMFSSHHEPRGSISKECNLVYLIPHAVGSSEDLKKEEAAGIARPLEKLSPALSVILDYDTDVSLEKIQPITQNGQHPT
Assay: NVS_GPCR_hDRD1: NovaScreen (NVS) G Protein-Coupled Receptor Assay for human Dopamine Receptor D1 (DRD1) (AID 2283269)
Method in brief: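 Cell-free radioligand binding to human DRD1 from HEK293 membranes, read 1 h after dosing by filter-based scintillation counting. Loss of signal versus DMSO baseline marks displacement. Primary screen at 25 uM single concentration in duplicate; actives followed up in concentration series.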

Compound	AC50	outcome
CCCCCCC(C)OC(=O)COc1nc(F)c(Cl)c(N)c1Cl (stereo not drawn)	25 µM (active)	
CC1(C)C(C=C(Cl)Cl)C1C(=O)OCc1cccc(Oc2ccccc2)c1 (stereo not drawn)		inactive
Oc1ccc(C(c2ccc(O)cc2)C(Cl)(Cl)Cl)cc1	6.83 µM (active)	
N#CSCSc1nc2ccccc2s1	14.8 µM (active) and 16.7 µM (active)	
CC(C)CCCCCCc1ccc(O)cc1	25 µM (active)	
CC(C)(c1ccc(O)cc1)c1ccc(O)cc1		inactive
